Experimental findings from PubChem BioAssay (Tox21) are described below.

Experiment [1] can be described thus: qHTS RealTime-Glo MT Cell Viability Assay in HEK293 cells - 40 hour (AID 1224874). Also: nearly all actives have a fitted effect of over 50% in size. Particulars: RealTime-Glo luminescence; max response: stronger effect = lower value. An outline of the steps: (§1)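 Real-time viability in HEK293: signal arises when living cells convert a prosubstrate for NanoLuc in the medium, so luminescence tracks viable cell number. Compound (23 nL, DMSO) added 5 h post-seeding; kinetic reads at 0–40 h, 37 C.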

The nature of experiment [2]: A CellTox Green Cytotoxicity Assay to monitor cytotoxicity in HEK293 cells - 24 hour (AID 1224875). Also: series mostly up to about 77 µM; nearly all actives have a fitted effect of over 45% in size. An outline of the steps:
(§2)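 Cells (HEK293, 600/well) and dye reagent are dispensed together. After 5 h at 37 C, 23 nL compound is pinned in. Plates stay at 37 C for 40 h with fluorescence read at 0h, 8h, 16h, 24h, 32h and 40h.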

A short description of experiment [3]: A CellTox Green Cytotoxicity Assay to monitor cytotoxicity in HepG2 cells - 16 hour (AID 1224876). Also: nearly all actives have a fitted effect of over 45% in size. An outline of the steps:
(§3)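 Cells and non-lytic dye reagent are dispensed together (600 HepG2 cells/well) and incubated 5 h before DMSO compound transfer. Kinetic fluorescence is then recorded in the same wells during 40 h at 37 C.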

Experiment [4] in a line: qHTS RealTime-Glo MT Cell Viability Assay in HepG2 cells - 32 hour (AID 1224877). Also: nearly all actives have a fitted effect of over 55% in size. An outline of the steps:
(§4)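 Viability was tracked continuously by NanoLuc luminescence from prosubstrate reduced by living HepG2 cells, at successive time points over 40 h of compound exposure. Cells with reagent were preincubated 5 h at 37 °C before compound addition.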
A general note: In qHTS, concentration-response curves come from the screen itself.

The nature of experiment [5]: A CellTox Green Cytotoxicity Assay to monitor cytotoxicity in HepG2 cells - 24 hour (AID 1224878). Also: nearly all actives have a fitted effect of over 45% in size. An outline of the steps: as §3
Experiment [6] in a line: A CellTox Green Cytotoxicity Assay to monitor cytotoxicity in HepG2 cells - 40 hour (AID 1224879). Also: nearly all actives have a fitted effect of over 40% in size. An outline of the steps: as §3
Experiment [7] in a line: qHTS RealTime-Glo MT Cell Viability Assay in HEK293 cells - 0 hour (AID 1224880). Also: top concentration of the series differs between compounds; nearly all actives have a fitted effect of over 45% in size. An outline of the steps: as §1
Experiment [8] can be described thus: A CellTox Green Cytotoxicity Assay to monitor cytotoxicity in HEK293 cells - 32 hour (AID 1224881). Also: nearly all actives have a fitted effect of over 40% in size. An outline of the steps: as §2
Experiment [9] is described as follows: A CellTox Green Cytotoxicity Assay to monitor cytotoxicity in HepG2 cells - 32 hour (AID 1224883). Also: nearly all actives have a fitted effect of over 50% in size. An outline of the steps: as §3
Experiment [10] can be described thus: A CellTox Green Cytotoxicity Assay to monitor cytotoxicity in HEK293 cells - 8 hour (AID 1224884). Also: nearly all actives have a fitted effect of over 35% in size. An outline of the steps:
as §2

The nature of experiment [11]: qHTS RealTime-Glo MT Cell Viability Assay in HepG2 cells - 16 hour (AID 1224885). Also: nearly all actives have a fitted effect of over 50% in size. An outline of the steps:
as §4

The nature of experiment [12]: qHTS RealTime-Glo MT Cell Viability Assay in HEK293 cells - 24 hour (AID 1224886). Also: top concentration of the series differs between compounds; nearly all actives have a fitted effect of over 50% in size. An outline of the steps: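 Viability tracked continuously by luminescence as live cells reduce a prosubstrate for NanoLuc; HEK293 cells preincubated 5 h, compound-treated at 37 C, and read at 0, 8, 16, 24, 32 and 40 h.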
Experiment [13] is described as follows: qHTS RealTime-Glo MT Cell Viability Assay in HEK293 cells - 8 hour (AID 1224887). An outline of the steps:
as §1

The nature of experiment [14]: A CellTox Green Cytotoxicity Assay to monitor cytotoxicity in HEK293 cells - 16 hour (AID 1224888). Also: nearly all actives have a fitted effect of over 35% in size. An outline of the steps:
as §2

A short description of experiment [15]: qHTS RealTime-Glo MT Cell Viability Assay in HepG2 cells - 0 hour (AID 1224889). Also: nearly all actives have a fitted effect of over 50% in size. An outline of the steps: as §4
Experiment [16] in a line: A CellTox Green Cytotoxicity Assay to monitor cytotoxicity in HepG2 cells - 8 hour (AID 1224890). Also: nearly all actives have a fitted effect of over 45% in size. An outline of the steps: as §3
Experiment [17] in a line: qHTS assay to identify small molecule antagonists of the estrogen receptor alpha (ER-alpha) signaling pathway using the BG1 cell line in the presence of 0.1 nM 17-beta-estradiol - cell viability counter screen (AID 1259241). Also: nearly all actives have a fitted effect of over 40% in size. An outline of the steps: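 In this screen, hormone-deprived VM7Luc4E2 cells were seeded at 4,000 per well, dosed with compound and 0.1 nM estradiol final, and incubated 22 hr at 37C and 5% CO2; fluorogenic live-cell protease signal reported viability.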

A short description of experiment [18]: qHTS assay to identify small molecule antagonists of the androgen receptor (AR) signaling pathway using the MDA cell line in the presence of 0.5 nM R1881 - cell viability counter screen (AID 1259242). Also: nearly all actives have a fitted effect of over 45% in size. An outline of the steps:
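Steps: plate MDA-kb2 cells, rest 5 hr at 37C without CO2; pin in compounds in DMSO; add R1881 to 0.5 nM final; incubate 16 hr; add CellTiter-Fluor, 30 min; read fluorescence.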

In experiment [19] the target is Androgen receptor (Homo sapiens) (UniProt P10275). In words: qHTS assay to identify small molecule antagonists of the androgen receptor (AR) signaling pathway using the MDA cell line in the presence of 0.5 nM R1881 (AID 1259243). Also: nearly all actives have a fitted effect of over 50% in size. Also: potency is read from the fitted curve at half-maximal effect. An outline of the steps: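 Stably transfected MDA-kb2 cells express luciferase from an MMTV promoter bearing both AR and GR response elements. Compounds plus 0.5 nM R1881 (final) were incubated 16 hr at 37C without CO2, then luminescence measured.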

A short description of experiment [20]: A CellTox Green Cytotoxicity Assay to monitor cytotoxicity in HepG2 cells - 0 hour (AID 1224882). Also: nearly all actives have a fitted effect of over 35% in size. An outline of the steps:
as §3

Several values for one entry are separate records, joined by “and”; a condition that tells them apart may be missing. Equal entries are not always repeated. Inconclusive results are not listed. Some structures have more than one record in an assay (separate samples or runs), and their calls can disagree. Activity calls are given as the source filed them. Calls follow the shape of the dose curve; as a rule, active = well fitted curve in the direction sought with a large enough effect in the repeat runs; inconclusive = weak or mixed curves; inactive = no such curve, though single readings can be large; an effect the other way counts as inactive or inconclusive.
% is scaled to controls: 0 for no effect and ±100 for the full control effect.

Androgen receptor (Homo sapiens), sequence (P10275 whole entry, looked up): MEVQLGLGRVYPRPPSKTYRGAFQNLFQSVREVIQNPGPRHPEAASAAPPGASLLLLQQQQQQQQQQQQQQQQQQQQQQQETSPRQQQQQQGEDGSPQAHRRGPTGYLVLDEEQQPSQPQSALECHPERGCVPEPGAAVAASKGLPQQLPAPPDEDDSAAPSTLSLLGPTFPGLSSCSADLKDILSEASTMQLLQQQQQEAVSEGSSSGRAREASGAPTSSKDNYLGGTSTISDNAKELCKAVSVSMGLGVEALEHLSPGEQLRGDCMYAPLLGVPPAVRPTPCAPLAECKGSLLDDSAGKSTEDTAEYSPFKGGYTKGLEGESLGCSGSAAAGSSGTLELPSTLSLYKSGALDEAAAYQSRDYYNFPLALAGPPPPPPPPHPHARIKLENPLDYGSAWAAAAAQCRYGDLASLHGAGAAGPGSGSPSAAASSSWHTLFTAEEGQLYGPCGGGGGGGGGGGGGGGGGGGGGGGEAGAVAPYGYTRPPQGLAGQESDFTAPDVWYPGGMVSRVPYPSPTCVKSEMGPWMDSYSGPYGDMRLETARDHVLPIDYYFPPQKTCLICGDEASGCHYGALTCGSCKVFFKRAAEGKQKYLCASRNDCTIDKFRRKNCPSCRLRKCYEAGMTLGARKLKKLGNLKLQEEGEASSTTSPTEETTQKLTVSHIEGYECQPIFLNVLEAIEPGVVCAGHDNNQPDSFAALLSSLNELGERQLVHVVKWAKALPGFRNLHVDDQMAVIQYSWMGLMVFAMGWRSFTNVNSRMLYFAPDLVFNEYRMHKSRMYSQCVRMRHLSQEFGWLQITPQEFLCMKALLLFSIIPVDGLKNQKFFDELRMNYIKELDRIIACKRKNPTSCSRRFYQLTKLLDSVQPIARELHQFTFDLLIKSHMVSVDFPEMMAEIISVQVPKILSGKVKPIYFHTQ

Regarding `O=NN1CCCCCCC1`, in experiment [1], the max response is 6.51% (inactive) and -7.12% (inactive). The Potency entry in experiment [2], in experiment [3], in experiment [5], in experiment [6], in experiment [8] and in [9] was “inactive” in each case. Moreover, the Potency entry in [10], in experiment [12], in experiment [14], in experiment [16] and in experiment [17] was “inactive” throughout. Moreover, the molecule was classed as inactive in experiment [4], in [7], in [11], in [13], in [15] and in experiment [18].
For `[N-]=[N+]=[N-]`, the max response in experiment [1] was -10.7% (inactive) and 2.12% (inactive). Further, the Potency result in experiment [2], in experiment [3], in experiment [5], in experiment [6], in experiment [8] and in experiment [9] was “inactive” throughout. The Potency result in experiment [10], in [12], in experiment [14], in [16] and in experiment [17] was “inactive” throughout. The call in experiment [4], in [7], in experiment [11], in experiment [13] and in experiment [15] was inactive. Besides, the Potency in experiment [19] is 41.8 µM (active) and inactive.
In the case of `CC1C=[C-]C=C1.[C-]#[O+].[C-]#[O+].[C-]#[O+].[Mn]`, the max response in experiment [1] was 5.97% (inactive) and 3.98% (inactive). Also, the Potency entry in experiment [2], in experiment [5], in experiment [6], in experiment [8], in experiment [20] and in [9] was “inactive” in each case. Besides, the Potency result in experiment [10], in experiment [12], in experiment [14], in experiment [16] and in experiment [17] was “inactive” in each case. For the same molecule, the call in experiment [4], in [7], in experiment [11], in experiment [13], in experiment [15] and in experiment [18] was inactive.
As to `CCOP(OCC)OCC`, the max response in experiment [1] was 7.3% (inactive) and 7.34% (inactive). For the same molecule, the Potency entry in [2], in [3], in experiment [5], in experiment [6], in experiment [8] and in experiment [9] was “inactive” each time. For the same molecule, the Potency result in experiment [10], in experiment [12], in experiment [14], in [16] and in [17] was “inactive” each time. Also, the call in experiment [4], in [7], in [11], in experiment [13], in experiment [15] and in experiment [18] was inactive.
With `CC(C)OC(=O)Nc1cccc(Cl)c1`, the max response in [1] is -5.94% (inactive) and -18% (inactive). Also, the Potency result in [2], in experiment [3], in experiment [5], in experiment [6], in experiment [8] and in experiment [20] was “inactive” in each case. Further, the Potency entry in experiment [9], in [10], in experiment [12], in experiment [14], in experiment [16] and in experiment [17] was “inactive” throughout. For the same molecule, the call in experiment [4], in experiment [7], in [11], in [15] and in [18] was inactive.
As to `CCc1cccc(C)c1N(C(=O)CCl)C(C)COC` (stereo not drawn), in [1], the max response was -0.256% (inactive) and -7.36% (inactive). Besides, the Potency entry in experiment [2], in experiment [5], in [6], in experiment [8], in [20] and in experiment [9] was “inactive” throughout. Also, the Potency entry in experiment [10], in [12], in experiment [14], in [16] and in experiment [17] was “inactive” each time. Moreover, the molecule was classed as inactive in [4], in [7], in experiment [11], in [13], in experiment [15] and in experiment [18].
